Inconclusive results are not listed. Calls of active or inactive are those of the source. The calls were made as follows, unless noted: active = hit-call score of the fitted dose curve at least 0.9, where 1 is the maximum; inconclusive = response in the unintended direction; inactive = score below 0.9.
Assays:
[1] = Tanguay_ZF_120hpf_SWIM_legacy: (Legacy) Oregon State University Tanguay Lab 120 Hour Post-fertilization zebrafish Assay for Swim Bladder Malformation (AID 2283654);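 also: swim bladder malformation in each larva scored yes or no under brightfield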
How it was run: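 Static waterborne exposure of single dechorionated Tropical 5D zebrafish embryos, 6–120 hpf, 28C, 0.64% DMSO final. Read-out: swim bladder malformation, present/absent, relative to DMSO negative control; trimethyltin chloride 5uM served as positive control.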

[2] = Tanguay_ZF_120hpf_TRUN_legacy: (Legacy) Oregon State University Tanguay Lab 120 Hour Post-fertilization zebrafish Assay for Truncated Body (AID 2283655)
How it was run: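 Dechorionated Tropical 5D wild-type embryos placed singly from 6 hpf and statically exposed to 120 hpf at 28C, final DMSO 0.64%. Truncated body scored as present/absent by brightfield; not scored in dead embryos.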

[3] = read-out: Broad substrate specificity ATP-binding cassette transporter ABCG2 (Homo sapiens) (UniProt Q9UNQ0); experiment: CLD_ABCG2_6hr: CellzDirect (CLD) Gene Expression Assay for ABC Transporter (ABCG2) at 6 hours (AID 2283660)
How it was run: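 ABCG2 mRNA induction measured by qNPA chemiluminescence in human primary hepatocyte cultures, 6 h post-dose. Chemicals tested at several concentrations against a 0.2% DMSO vehicle; positive-direction fit relative to DMSO.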

[4] = read-out: xenobiotic metabolism (CYP1A1), CYP1A1 (gene 1543); experiment: CLD_CYP1A1_6hr: CellzDirect (CLD) Gene Expression Assay for xenobiotic metabolism (CYP1A1) at 6 hours (AID 2283661);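 also: potency for transcript induction above DMSO vehicle baseline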
How it was run: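 Read-out 6 h post-dose: qNPA chemiluminescent quantitation of transcript induction against 0.2% DMSO. Cells were cultured primary human hepatocytes from two separate donor preparations; phase-contrast morphology annotated apparent cytotoxicity.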

[5] = read-out: xenobiotic metabolism (CYP1A2), CYP1A2 (gene 1544); experiment: CLD_CYP1A2_6hr: CellzDirect (CLD) Gene Expression Assay for xenobiotic metabolism (CYP1A2) at 6 hours (AID 2283663);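 as to AC50: potency is for induction meaning a rise in mRNA above DMSO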
How it was run: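 mRNA levels quantified by quantitative nuclease protection assay with chemiluminescence, 6 h after dosing human primary hepatocyte cultures (two donors) across several concentrations, vehicle 0.2% DMSO. Induction fitted upward versus DMSO; phase-contrast cytotoxicity annotated.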

[6] = Tanguay_ZF_120hpf_TR_legacy: (Legacy) Oregon State University Tanguay Lab 120 Hour Post-fertilization zebrafish Assay for Touch Response (AID 2283667)
How it was run: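 Readout is presence or absence of touch response in 120 hpf zebrafish larvae, assessed by brightfield observation after continuous static exposure at 28C. Final vehicle was 0.64% (vol/vol) DMSO.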

[7] = read-out: xenobiotic metabolism (CYP1A1), CYP1A1 (gene 1543); experiment: CLD_CYP1A1_24hr: CellzDirect (CLD) Gene Expression Assay for xenobiotic metabolism (CYP1A1) at 24 hours (AID 2283673);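 also: CYP1A1 mRNA level by quantitative nuclease protection with chemiluminescence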
How it was run: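 Transcript levels were read at 24 h by qNPA chemiluminescence in human liver primary cells. Cells got daily fresh dosing at multiple concentrations (vehicle 0.2% DMSO). Induction fitted upward against DMSO; phase-contrast cytotoxicity annotated.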

[8] = read-out: ABC Transporter (ABCB1), ABCB1 (gene 5243); experiment: CLD_ABCB1_6hr: CellzDirect (CLD) Gene Expression Assay for ABC Transporter (ABCB1) at 6 hours (AID 2283659);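 also: hits raise ABCB1 transcript above the DMSO vehicle baseline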
How it was run: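 ABCB1 transcript measured by quantitative nuclease protection assay, chemiluminescent read-out, 6 h after dosing human hepatocyte cultures (0.2% DMSO vehicle, daily redosing). Activity fitted as increase over DMSO baseline; cytotoxicity flagged by phase-contrast morphology.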

[9] = read-out: alkyl and aryl transferase (GSTA2), GSTA2 (gene 2939); experiment: CLD_GSTA2_6hr: CellzDirect (CLD) Gene Expression Assay for alkyl and aryl transferase (GSTA2) at 6 hours (AID 2283666)
How it was run: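 GSTA2 transcript induction at 6 h, quantified by nuclease protection (qNPA) with chemiluminescent detection, in human liver primary hepatocytes exposed to several compound concentrations with 0.2% DMSO as baseline; phase-contrast morphology annotated apparent cytotoxicity.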

[10] = read-out: ABC Transporter (ABCB11), ABCB11 (gene 8647); experiment: CLD_ABCB11_24hr: CellzDirect (CLD) Gene Expression Assay for ABC Transporter (ABCB11) at 24 hours (AID 2283674; active = hit-call score of the fitted dose curve at least 0.9, where 1 is the maximum; inactive = score below 0.9)
How it was run: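 ABCB11 transcript was quantified by qNPA chemiluminescence in cultured human liver hepatocytes 24 hours after dosing. Fresh dosing solutions were applied on consecutive days, against a 0.2% DMSO vehicle. Cytotoxicity was noted by phase-contrast morphology.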

[11] = test system: Thyroperoxidase (TPO), gene 54314; experiment: CCTE_Simmons_AUR_rTPO: CCTE's Amplex UltraRed Assay for Thyroperoxidase (TPO) Inhibition, Simmons Lab (AID 2283662);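 also: potency for loss of signal meaning inhibition of peroxidase activity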
How it was run: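 Rat thyroid microsomes (5 ug protein) were incubated with test compound (8 concentrations, 5 nM–87.5 uM final, 0.5% DMSO), 25 uM Amplex UltraRed and 300 uM H2O2 in 200 mM phosphate buffer for 30 min at 37C in the dark; fluorescence read at 544/590 nm.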

[12] = CCTE_Simmons_CellTiterGLO_HEK293T: Viability Assessment in CCTE's Assays for Thyroperoxidase (TPO) Inhibition, Simmons Lab (AID 2283665);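 as to AC50: cells exposed to compound for 24 h before readout; actives reduce ATP signal below DMSO vehicle meaning cytotoxicity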
How it was run: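 Luciferase-coupled ATP content after 24 h exposure gives viability; 8-point series from 5 nM to 87.5 uM final in 0.5% DMSO. Human HEK293T cells, 1% FBS medium, three biological replicates, dichlone positive control.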

[13] = read-out: xenobiotic metabolism (CYP2C9), CYP2C9 (gene 1559); experiment: CLD_CYP2C9_6hr: CellzDirect (CLD) Gene Expression Assay for xenobiotic metabolism (CYP2C9) at 6 hours (AID 2283664)
How it was run: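 Readout is qNPA chemiluminescence of CYP2C9 mRNA, taken 6 h after dosing of cultured human liver primary cells at several concentrations. Activity is the increase over 0.2% DMSO baseline. Morphology-based cytotoxicity flagged yes/no.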

[14] = read-out: glucuronosyltransferase (UGT1A1), UGT1A1 (gene 54658); experiment: CLD_UGT1A1_6hr: CellzDirect (CLD) Gene Expression Assay for glucuronosyltransferase (UGT1A1) at 6 hours (AID 2283672)
How it was run: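 UGT1A1 mRNA induction, read by quantitative nuclease protection assay, 6 h after dosing primary human hepatocytes (two donors, 0.2% DMSO vehicle). Gain of signal fitted relative to vehicle.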

[15] = read-out: sulfotransferase (SULT2A), SULT2A1 (gene 6822); experiment: CLD_SULT2A_6hr: CellzDirect (CLD) Gene Expression Assay for sulfotransferase (SULT2A) at 6 hours (AID 2283669);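 also: hits raise transcript level above the DMSO vehicle baseline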
How it was run: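 Measured 6 h after dosing, SULT2A1 mRNA in human hepatocyte lysates was quantified by S1 nuclease protection with chemiluminescent detection. Increases fitted against 0.2% DMSO vehicle baseline; phase-contrast cytotoxicity recorded yes/no.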

Measured: AC50

Chain of Broad substrate specificity ATP-binding cassette transporter ABCG2 (Homo sapiens) (Q9UNQ0 whole entry, looked up): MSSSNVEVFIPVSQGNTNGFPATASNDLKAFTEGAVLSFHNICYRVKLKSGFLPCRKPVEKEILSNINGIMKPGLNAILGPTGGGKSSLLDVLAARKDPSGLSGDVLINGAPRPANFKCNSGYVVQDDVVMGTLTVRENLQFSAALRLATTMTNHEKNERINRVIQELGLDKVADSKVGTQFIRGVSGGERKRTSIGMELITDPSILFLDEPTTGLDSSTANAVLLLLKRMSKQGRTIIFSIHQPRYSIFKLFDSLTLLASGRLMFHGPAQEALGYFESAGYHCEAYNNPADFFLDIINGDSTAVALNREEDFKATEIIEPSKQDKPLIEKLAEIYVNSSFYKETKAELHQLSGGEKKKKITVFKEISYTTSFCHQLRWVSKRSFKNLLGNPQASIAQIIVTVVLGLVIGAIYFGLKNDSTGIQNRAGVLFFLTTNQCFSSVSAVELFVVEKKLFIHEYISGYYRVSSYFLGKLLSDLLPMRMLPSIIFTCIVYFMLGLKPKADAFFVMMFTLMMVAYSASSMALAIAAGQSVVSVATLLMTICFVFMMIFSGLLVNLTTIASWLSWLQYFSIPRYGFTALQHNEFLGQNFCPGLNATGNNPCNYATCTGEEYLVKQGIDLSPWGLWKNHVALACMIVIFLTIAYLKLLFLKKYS

Nc1cnn(-c2ccccc2)c(=O)c1Cl
inactive: [1] | [2] | [3] | [6] | [7]
active: [4] 5.67 µM | [5] 9.27 µM

CC(C)C1(C)N=C(c2ncccc2C(=O)O)NC1=O (stereo not given)
inactive: [2] | [8] | [3] | [9] | [6] | [10]
active: [4] 1.9 µM | [5] 1.89 µM

Clc1nc(Cl)nc(Nc2ccccc2Cl)n1
active: [11] 6.29 µM | [12] 83.1 µM
inactive: [2] | [3] | [5] | [6] | [7] | [10]

O=c1n(Cl)c(=O)n(Cl)c(=O)n1Cl
active: [11] 22.5 µM | [5] 20 µM | [7] 3.97 µM
inactive: [1] | [2] | [3] | [12] | [9] | [6] | [10]

CC(C)N1C(=O)c2ccccc2NS1(=O)=O
not listed: [3] | [4] | [11] | [12] | [14] | [15]
inactive: all other assays above

CCSC(=O)N1CCCCCC1
inactive: [1] | [2] | [8] | [7]

COC(=O)N(C(=O)N1CO[C@@]2(C(=O)OC)Cc3cc(Cl)ccc3C2=N1)c1ccc(OC(F)(F)F)cc1
inactive: [1] | [8] | [9] | [6]
active: [4] 2.46 µM | [5] 0.449 µM | [7] 1.86 µM

O=C(O)c1c(Cl)ccc2cc(Cl)cnc12
inactive: [1] | [8] | [5] | [13] | [6] | [7]

COC(=O)NC(=S)Nc1ccccc1NC(=S)NC(=O)OC
active: [11] 22.2 µM | [7] 15.1 µM
inactive: [1] | [2] | [5] | [12] | [6]

CCCCOCN(C(=O)CCl)c1c(CC)cccc1CC
active: [4] 5.21 µM | [7] 6.4 µM
inactive: [2] | [3] | [5] | [6] | [14] | [10]

COCC(=O)N(c1c(C)cccc1C)C(C)C(=O)OC (stereo not given)
not listed: [3] | [4] | [11] | [12] | [14] | [15]
inactive: all other assays above

COP(=S)(OC)SCn1nnc2ccccc2c1=O
active: [11] 6.68 µM | [5] 5.35 µM | [12] 53.8 µM | [14] 1.73 µM | [7] 3.65 µM
not listed: [2] | [4] | [13]
inactive: all other assays above

CC(C)=CC1C(C(=O)OCc2coc(Cc3ccccc3)c2)C1(C)C (stereo not given)
inactive: [1] | [8] | [13] | [6] | [14] | [7]
active: [11] 26.8 µM | [12] 32.7 µM

CCN(CC)c1nc(C)cc(OP(=S)(OC)OC)n1
active: [11] 19.1 µM | [5] 5.69 µM | [12] 53.8 µM | [7] 5.14 µM
inactive: [1] | [2] | [6]

O=C(Nc1ccccc1-c1ccc(Cl)cc1)c1cccnc1Cl
inactive: [1] | [2] | [8] | [6] | [15] | [14]
active: [5] 2.34 µM | [7] 5.36 µM

N#Cc1c[nH]cc1-c1cccc2c1OC(F)(F)O2
inactive: [1] | [2] | [13] | [6] | [15]
active: [5] 0.554 µM | [7] 3.64 µM

Source: PubChem BioAssay (EPA / NIEHS)
